Bioassay records from PubChem.
IL1B NFkB pot = enhances IL-1B driven NFkB nuclear translocation; hit rate 0.3% among 94,000; activation, % at 2 µM; HUVEC IL-1B NFkB p65 nuclear translocation imaging;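 active = activation above 40%, about the mean plus 3 SD, also judged a hit on visual image review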;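 note: percent activation is computed from the nuclear over cytoplasmic p65 intensity ratio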
VCAM1 TNFa inh = reduces TNF alpha induced VCAM1 expression in HUVEC; HUVEC TNFa-induced VCAM-1 immunofluorescence, high-content imaging; AID 802; hit rate 0.48% among 95,000; inhibition, % at 2 µM;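 active = inhibition above the batch mean plus 3 SD, with images confirmed as a hit by eye, cut at about 37% in these data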;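 note: 0% = TNF-stimulated DMSO wells and 100% = unstimulated control wells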
HUVEC tox IL1B = toxic to HUVEC cells under IL-1B stimulation. HUVEC cell count loss, Hoechst imaging, IL-1B stimulated. cell count reduction, % at 2 µM. hit rate 0.41% among 94,000. AID 845;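 active = cell count reduction more than 3 SD above the screen-wide mean, cut at about 70% in these data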;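 note: normalized per plate to untreated control cells as the no-loss baseline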
TNFa cytotox = toxic to HUVEC cells under TNF alpha stimulation. HUVEC TNFalpha-stimulated, Hoechst cell count, imaging. cell count reduction, % at 2 µM. hit rate 0.17% among 93,000;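 active = cell count reduction exceeding the screen mean by over 5 SD, scaled to untreated wells per plate, cut at about 78% in these data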;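 note: cells counted after 24 h of TNF alpha exposure following the 1 h pretreatment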
IL1B NFkB inh = blocks IL-1B driven NFkB nuclear translocation in HUVEC cells; HUVEC IL-1B NFkB p65 nuclear translocation imaging; inhibition, % at 2 µM; hit rate 0.43% among 94,000;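 active = inhibition above about 30% together with a positive call from visual inspection of the well image, limit read from the data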;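 note: nuclear over cytoplasmic p65 intensity ratio measured by imaging; 0% = IL-1B stimulated DMSO wells and 100% = unstimulated DMSO wells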
Numbers without * were called inactive; ? = inconclusive; . = no result given. This is a sample that favours compounds with a hit; in the whole collection about 1.5% have one here.

SMILES | IL1B NFkB pot | VCAM1 TNFa inh | HUVEC tox IL1B | TNFa cytotox | IL1B NFkB inh
COC(=O)c1ccc(COC(=O)C23CC4CC(CC(O)(C4)C2)C3)o1 | -1 | 6 | 3 | 11 | 1
O=C(N/N=C/c1ccc(Br)cc1)c1ccccc1-n1cccc1 | 0 | 8 | -3 | -10 | 0
COC(=O)c1ccccc1NC(NC(=O)c1ccco1)C(=O)c1ccc(C)cc1 (stereo unspecified) | 3 | 62* | -6 | 86* | -3
Nc1nnnn1/N=C/C(Br)=C/c1ccccc1 | -13 | 54* | 5 | 4 | 13
CCOC(=O)CNC(=O)CSc1nnc(SCC(=O)NCC(=O)OCC)s1 | 54* | 0 | -2 | -28 | -54
CCCCSc1nc(C)cc(SCC(=O)N/N=C/c2cccc(OC)c2O)n1 | 5 | 44* | -43 | 42 | -5
Cc1ccccc1Cn1cc(NC(=O)CSc2nc3c(c(C(F)(F)F)n2)CCc2ccccc2-3)cn1 | -9 | -3 | 0 | 2 | 9
O=C(Cn1c(-c2cncs2)nc2ccccc21)NCc1ccccc1 | -2 | 1 | 90* | 5 | 2
CC(=O)N1CCN(S(=O)(=O)c2ccc(S(=O)(=O)NCC(C)C)cc2)CC1 | 5 | 16 | -10 | -9 | -5
O=c1c2ccccc2nc(/C=C/c2ccc([N+](=O)[O-])o2)n1CCCO | -15 | 58* | -9 | 10 | 15
CC1(C)Cc2c(sc3ncnc(N)c23)CO1 | 2 | -10 | 17 | 21 | -2
Cc1c(CCO)c(=O)n(-c2ccccc2)n1S(=O)(=O)c1ccc(Cl)cc1 | -2 | 13 | -29 | -43 | 2
O=S(=O)(Nc1ccc(S(=O)(=O)Nc2ccccc2)cc1)c1ccccc1 | -7 | -3 | -3 | -4 | 7
O=[N+]([O-])c1ccc2nccn2c1 | 4 | 5 | -2 | -18 | -4
COc1cc(CNC2CCC(C)C2)cc(OC)c1 (stereo unspecified) | 10 | -5 | 89* | 14 | -10
CN(CC(=O)O)S(=O)(=O)c1ccc(F)cc1 | 4 | -14 | -28 | -10 | -4
Cc1ccc(OCc2ccoc2C(=O)O)cc1C | -1 | 97* | 4 | -7 | 1
[O-][n+]1c2c(c3c4non(O)c4ccc31)CCCC2 | -23 | -2 | 88* | -2 | 23
NC(=S)NNc1cc(Cl)cc(Cl)c1 | 0 | -4 | 1 | -8 | 0
Cc1cc(C)n(-c2nc3ccccc3nc2N2CCN(C(=O)c3ccc(Cl)cc3)CC2)n1 | -9 | 92* | 8 | . | 10
CCOC(=O)N1CCN(c2nc(C)c3c(n2)CC(C)CC3=O)CC1 (stereo unspecified) | 40* | -4 | -4 | 0 | -40
CC1=NN(c2ccccc2)C(=O)C1(C)C | -50 | 7 | -1 | 0 | 50*
Cc1cc(C)cc(C(=O)N2CC(C)OC(C)C2)c1 (stereo unspecified) | 5 | -2 | 0 | 3 | -5
CCOc1cc(C(=O)N2CCOCC2)ccc1OCc1ccccc1 | 5 | -2 | 11 | 16 | -5
CCOC(=O)c1[nH]c(C)c(C(=O)c2ccc(C)cc2)c1C | 30 | 48* | 3 | 33 | -30
SMILES | IL1B NFkB pot | VCAM1 TNFa inh | HUVEC tox IL1B | TNFa cytotox | IL1B NFkB inh
CCOc1ccccc1C1CC(c2ccc(Br)cc2)Nc2nc(N)nn21 (stereo unspecified) | 5 | 4 | 3 | 3 | -5
Cc1noc(NS(=O)(=O)c2ccc(NC(=O)CSc3ncccn3)cc2)c1C | ? | -5 | 21 | 8 | -46
O=C(CCn1c(=O)c2sccc2n(CC(=O)OCc2ccccc2)c1=O)NCc1ccccc1 | -16 | -4 | -7 | -16 | 16
O=C(/C=C/N1CCOCC1)c1coc2ccccc12 | -8 | -16 | -17 | -3 | 8
CS(=O)(=O)c1nc(-c2cccs2)cc(C(F)(F)F)n1 | -31 | 0 | 0 | 8 | 31*
COC(=O)CN1C(=O)CSc2ncccc21 | 52* | -6 | -13 | -23 | -49
COc1ccc(-c2cc(C(F)(F)F)nc(S(=O)(=O)CCC(=O)N3CCOCC3)n2)cc1 | -6 | 98* | 6 | 20 | 6
CC(C)COc1ccc(/C(O)=C2/C(=O)C(=O)N(CCN(C)C)C2c2ccncc2)cc1 (stereo unspecified) | 2 | 14 | -1 | -1 | -2
COc1ccc(CNC(=O)C2CCCN(S(=O)(=O)c3cc(C)ccc3OC)C2)cc1 (stereo unspecified) | -64 | 5 | 8 | -16 | 64*
CC(NCc1ccccc1)C1COc2ccccc2O1 (stereo unspecified) | 49* | -18 | 10 | -32 | -49
Cc1ccc(N(C)C(=O)N2CCN(c3ccccn3)CC2)cc1 | 67* | 20 | 46 | -15 | -67
COc1cccc(CNC(=O)C2CCN(Cc3cnn(-c4ccccc4)c3-n3cccc3)CC2)c1 | 63* | 18 | -7 | . | -63
